VACV mCherry inh: inhibitors of vaccinia virus infection (mCherry reporter signal). Potency, µM (top dose mostly 36.5 µM), inactives show at the top dose activity change, negative = inhibition, usual class: inhibitors. AID 720579. Vaccinia virus mCherry reporter infection, fluorescence. hit rate 0.63% among 310,000; calls by dose curve; tested in A549 cells; note: nearly all actives have a fitted effect of over 35% in size
Pf growth 96h: P. falciparum growth inhibition at 96 hour, primary screen for plastid delayed-death inhibitors | P. falciparum luciferase reporter growth, 96 h | Potency, µM (doses to about 28.7 µM), without a hit: top-dose activity change, negative = inhibition, usual class: inhibitors | hit rate 6.9% among 320,000
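P. falciparum expressing integrated firefly luciferase grown in erythrocytes (2% hematocrit, 0.05% parasitemia final) with compounds for 96 hours at 37 C, 5% CO2. Growth inhibition read as loss of luminescence after adding luciferase detection reagent.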
Pf growth 48h: P. falciparum growth inhibition at 48 hours (one generation); Potency, µM (top dose mostly 28.7 µM), inactives show top-dose activity change, negative = inhibition, actives largely listed as inhibitors; P. falciparum luciferase growth in erythrocytes, 48 h; hit rate 5.9% among 310,000; AID 504832
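Luciferase-expressing P. falciparum in infected erythrocytes (2% hematocrit, 0.1% parasitemia final) in RPMI 1640/0.5% Albumax were exposed to compound for 48 hours at 37 C, 5% CO2; growth read as luminescence.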
AMA1-RON2 inh: disrupts binding of P. falciparum AMA1 to RON2; Potency, µM (series often up to 58.2 µM), for the others: at the top dose activity change, negative = inhibition, actives largely listed as inhibitors; hit rate 0.2% among 360,000; AlphaScreen AMA1-biotinylated RON2 peptide binding;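 note: 0% = vehicle wells and -100% = peptide control; nearly all actives have a fitted effect of over 45% in size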
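AMA1 (3D7) with his tag at 25 nM final met compounds first, then biotinylated RON2 peptide at 25 nM; detection used donor plus acceptor beads, 10 µg/mL apiece, read by AlphaScreen after 30 min at room temperature.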
Vaccinia Venus: vaccinia inhibition (Venus reporter) | Vaccinia virus Venus reporter expression, fluorescence | Potency, µM (doses to about 36.5 µM), for the others: top-dose activity change, negative = inhibition, usual class: inhibitors | hit rate 0.46% among 330,000 | AID 720580; calls by dose curve; tested in A549 cells; note: nearly all actives have a fitted effect of over 30% in size
Active calls of the source: *; i = inactive; ? = inconclusive; nt = not tested or not shown; [ ] = dose if it differs, or a comment. Shown are actives, neighbours in structure and some others; about 8.7% of the full set was active somewhere. Unless noted, calls come from the whole dose curve; as a rule, active = well fitted curve in the direction sought with a large enough effect; inconclusive = small, poorly fitted or top-dose-only effect, or another doubt; inactive = no such curve, though single readings can be large; an effect the other way counts as inactive or inconclusive. Unless noted, % is set by controls: 0 for no effect and ±100 for the full control effect; potency is the fitted concentration of half-maximal effect.

SMILES | VACV mCherry inh | Pf growth 96h | Pf growth 48h | AMA1-RON2 inh | Vaccinia Venus
Clc1ccccc1/C=C/c1nc(-c2ccccn2)no1 | i | 67% | 2.1µM* | 2% | -12%
Cc1ccccc1N1C(=O)c2cc(N)ccc2N/C1=C\F | nt | ? | -7% | nt | nt
CCOc1ccc2c(c1)OC(c1ccccc1)(C(F)(F)F)NC2=O (stereo not drawn) | -22% | 0.23µM* | 1.7µM* | 41% | -8%
CC(C)(C)n1nnnc1C(c1ccccc1F)N(Cc1ccco1)CC1CCCO1 (stereo not drawn) | -3% | -18% | 13µM* | -5% | 0%
O=C(O)CC1SC(=Nc2cccc(C(F)(F)F)c2)NC1=O (stereo not drawn) | -4% | 2.9µM* | nt | 17% | -6%
Cc1ccccc1CNC(=O)c1ccc(CN2CC(=O)N3CCCCC3C2=O)cc1 (stereo not drawn) | -13% | nt | nt | nt | -13%
CC(C)CCNC(=O)c1cn(CC(C)C)c(=O)c2c1c1ccccc1n2C | nt | ? | -24% | 2% | nt
CC1CN(C(=O)c2cccc(C(=O)N3CC(C)OC(C)C3)c2)CC(C)O1 (stereo not drawn) | nt | 15µM* | 13% | 2% | -27%
Cc1ccc2[nH]c(=O)c(C(c3nnnn3C(C)(C)C)N(Cc3ccco3)CC3CCCO3)cc2c1 (stereo not drawn) | -14% | ? | 6.6µM* | 8% | -3%
Nc1c(-c2nc(-c3ccccc3Cl)no2)nnn1-c1ccccc1C(F)(F)F | 3% | nt | nt | nt | 3%
CN1CCN(c2ccc(Cl)cc2NC(=O)/C=C/c2cccc(F)c2)CC1 | ? | ? | 9.3µM* | -3% | -25%
COc1cc2c(cc1OC)C1O[C@](CCCCN3C(=O)c4ccccc4C3=O)(C2)OC2=C1C(=O)CCC2 | nt | 1.5µM* | 1.5µM* | nt | nt
Cc1cccc(NC(=O)c2cc(S(=O)(=O)N3CCc4ccccc43)ccc2F)c1C | -9% | nt | nt | nt | -8%
O=C(c1ccc(Cl)cc1Cl)N1CCOCC1 | i | nt | nt | -5% | 4%
N#C/C(=C\c1ccc(OCc2ccccc2)cc1)C(=O)Nc1nc2c(s1)CCN(Cc1ccccc1)C2 | -13% | ? | 8.3µM* | 7% | -2%
COc1ccc(-c2csc(N(CC3CCCO3)C(=O)c3ccco3)n2)cc1 (stereo not drawn) | nt | ? | ? | -17% | nt
CCCCOC(=O)c1ccc(NC(=O)c2ccc3c(c2)CCCN3S(C)(=O)=O)cc1 | i | nt | nt | nt | -19%
Cc1cccc(-n2ncc3c(N4CCN(c5ccccc5)CC4)ncnc32)c1 | -10% | nt | nt | nt | -7%
CC1CN(CC(=O)NCCc2ccncc2)Cc2ccccc2O1 (stereo not drawn) | -10% | nt | nt | nt | 2%
Cc1sc(NC(=O)C2CCCCC2C(=O)O)c(C(N)=O)c1-c1ccc(C(C)(C)C)cc1 (stereo not drawn) | nt | 34% | 2% | 5% | -5%
COc1ccc(C(=O)NC(=S)N2CCCC2)cc1 | i | 13µM* | 25% | 92% | -19%
Cc1ccc(CNc2ncnc3[nH]ncc23)o1 | -2% | nt | nt | nt | -19%
C#CCOCCOCCOCCNc1nc(N2CCN(C(=O)CCCCCCCCCCNC(=O)[C@@H](CCSC)n3cc(CCO)nn3)CC2)nc(N2CCN(C(=O)CCCCCCCCCCNC(=O)[C@H](CCCN=C(N)N)n3cc(C[C@@H](C)CC)nn3)CC2)n1 | ? | 1.2µM* | 3.3µM* | ? | 10µM*
O=Cc1c(-c2ccccc2)nc2ccccn12 | 11% | 13µM* | -2% | -8% | 1%
CCSc1nc2c(c(=O)[nH]c(=O)n2C)n1CC(O)COc1ccc(Cl)cc1 (stereo not drawn) | i | nt | nt | nt | -10%
SMILES | VACV mCherry inh | Pf growth 96h | Pf growth 48h | AMA1-RON2 inh | Vaccinia Venus
CN(C)c1ccc(/C=N/NC(=O)c2ccccc2)cc1 | -10% | 37% | 60% | 11% | -21%
COc1ccc(C(C(=O)NCC2CCCO2)N(C(=O)CNC(=O)c2cccs2)c2ccc(C)cc2)cc1OC (stereo not drawn) | -2% | -4% | 10µM* | -11% | -4%
COc1ccc(C)cc1NC1(c2ccccc2)C(=O)c2ccccc2C1=O | 3% | nt | nt | nt | -3%
COc1ccc(Nc2ncnc3c2cnn3-c2ccc(C)cc2)cc1Cl | -18% | nt | nt | nt | -14%
CCOc1cccc2cc(C(=O)N3CCOCC3)c(=O)oc12 | -17% | 12µM* | 16% | 17% | -17%
CCOC(=O)C1CCCN(C(=O)c2ccc(CNS(=O)(=O)c3ccc(C)cc3)cc2)C1 (stereo not drawn) | nt | -8% | ? | -15% | nt
COc1cccc2cc(C(C)=O)c(=O)oc12 | nt | 14% | 14% | -4% | nt
CCCN1CNc2c(c(=O)[nH]c(=S)n2CCC(C)C)C1 | i | nt | nt | nt | -12%
O=C(NCCCO)c1cc2c([nH]c3ccccc32)c(-c2ccccc2)n1 | 0% | 5.9µM* | ? | 2% | ?
C/C(=N\N=C1\NC(=O)C(CC(=O)O)S1)c1ccccn1 (stereo not drawn) | i[7.34 µM] | 1.2µM* | 10µM* | 25% | -13%[7.34 µM]
O=C(Nc1ccc(-c2nc3ccccc3s2)cc1)c1cc(-n2cnnc2)ccc1Cl | ? | 7.4µM* | 9.3µM* | 10% | 7.9µM*
COc1ccc(N2CCN(C(c3ccc(F)cc3)c3sc4nc(-c5ccco5)nn4c3O)CC2)cc1 (stereo not drawn) | -14% | nt | nt | nt | -9%
C#CCOCCOCCOCCNc1nc(N2CCN(C(=O)Cn3cc(CCO)nn3)CC2)nc(N2CCN(C(=O)Cn3cc(CC(C)O)nn3)CC2)n1 (stereo not drawn) | i | nt | nt | 0% | -4%
COc1ccccc1NC(=O)Nc1nc(CC(=O)Nc2ccc(OC)c(OC)c2)cs1 | -2% | 5.2µM* | ? | -27% | -20%
CCOC(=O)C1CCN(S(=O)(=O)c2ccccc2[N+](=O)[O-])CC1 | nt | nt | nt | -1% | nt
COC(=O)c1ccc(N/C=C/C(=O)c2ccccc2)cc1 | i | 13µM* | 161% | -7% | -3%
CCCCCCCC(=O)N1CCN(c2cc3c(cc2F)c(=O)c(C(=O)O)cn3CC)CC1 | nt | ? | ? | 10% | nt
Cc1cccc(C)c1NC(=O)CN(Cc1ccc(Br)cc1)S(=O)(=O)c1ccccc1 | i | nt | nt | nt | -7%
Cc1cc(C(c2ccc(C)o2)c2ccc(C)o2)c(O)c([N+](=O)[O-])c1 | -18% | -12% | nt | -19% | -11%
CCOC(=O)c1c(C)c(C(=O)NCCc2ccc(OC)cc2)c(C)n1CC | -5% | nt | nt | nt | 4%
COc1ccc(/C=N/NC(=O)c2[nH]c3ccc(C)cc3c2-c2ccccc2)c(C(=O)O)c1OC | ? | 11% | 12% | 0% | -25%
CC(C)(C)S(=O)(=O)c1ccccc1C(=O)O | nt | 9.3µM* | 159% | 14% | -12%
Cc1cc[n+](CCC2CCCCC2)c2ccccc12 | ? | nt | nt | nt | -38%
CC1(C(=O)O)CCC(C(=O)Nc2ccccc2O)C1(C)C (stereo not drawn) | nt | 12µM* | nt | 7% | nt
CSCC[C@H](NC(=O)[C@@H]1Cc2ccccc2CN1)C(=O)Nc1ccc2c(c1)OCO2 | ? | ? | 9.3µM* | 76% | -3%
CCN(CC)C(=O)C1CCCN(c2ccc([N+](=O)[O-])cc2/C=N/NC(=O)c2cccc(Br)c2)C1 (stereo not drawn) | nt | 2.1µM* | 4.1µM* | 48% | nt
